Consider 63 compounds from PubChem BioAssay AID1490 (National Center for Advancing Translational Sciences (NCATS), 2009).

In all, about 310,000 compounds went through this assay and about 11,000 (3.5%) were called active. Another 4% or so got no clear call; they are omitted. Calls follow the shape of the dose curve; as a rule, active = well fitted inhibition curve with a large enough effect; inconclusive = small, poorly fitted or top-dose-only effect, or another doubt; inactive = no such curve, though single readings can be large or run the other way. Many of the other results were omitted from the sample, so actives are more common in it than they were.
Potency is read from the fitted curve at half-maximal effect.

For the assay, the target named is 4'-phosphopantetheinyl transferase ffp (Bacillus subtilis) (UniProt Q9F4F7). The assay can be described thus: qHTS Assay for Inhibitors of Bacillus subtilis Sfp phosphopantetheinyl transferase (PPTase).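 Also: the enzyme is Sfp with the accession as filed and its product quenches rhodamine fluorescence.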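 As to largest response in the series, negative = inhibition: 0% = enzyme reaction without inhibitor and -100% = no enzyme wells.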 Particulars: Biochemical Sfp PPTase activity. In short, it runs like this: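 After 15 min at room temperature with compound, 15 nM Sfp received 5 uM rhodamine-CoA plus 12.5 uM BHQ-2-ybbR (50 mM Hepes pH 7.6, 10 mM MgCl2). Rate came from the fluorescence difference over 30 min, ex 525/em 598 nm.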
For `COc1ccccc1NC(=O)[C@H](COCc1ccccc1)NC(=O)OC(C)(C)C`, the largest response in the series, negative = inhibition is 14.9% (inactive).
Still for that read-out and setting: for `N#CC1(NC(=O)COC(=O)CCN=C2NS(=O)(=O)c3ccccc32)CCCCC1` the value was 8.87% (inactive); for `O=C(CCC1CCCC1)N=C1SC2CS(=O)(=O)CC2N1Cc1ccccc1` (stereo not drawn), 11.9% (inactive).
Turning to `N#CC1=C(N)Oc2[nH]c(=S)[nH]c(=O)c2C12C(=O)Nc1ccccc12` (stereo not drawn), the Potency is 39.8 µM (active).
On to `CC(=O)c1ccc(NC(=O)c2cc(-c3cccs3)on2)cc1`, for which the largest response in the series, negative = inhibition was 1.32% (inactive).
Consider `COc1ccc(N2C(=O)CC(Sc3n[nH]c(-c4ccc(C)cc4)n3)C2=O)cc1` (stereo not drawn), for which the Potency was 25.1 µM (active).
Take `Cc1cccc(C(=O)NC(=S)N(C)C2CCCCC2)c1`: the largest response in the series, negative = inhibition is 17.9% (inactive).
Consider `CCc1ccc(N(C(=O)c2csnn2)C(C(=O)NC2CCCCC2)c2cccnc2)cc1` (stereo not drawn), for which the largest response in the series, negative = inhibition is -9.84% (inactive).
Still for that read-out and setting: the same measure for `O=C(NC(=S)Nc1ccccc1N1CCCCC1)c1ccc(F)cc1`: 5.51% (inactive).
Same read-out and setting: for `COc1cccc(C2CC(c3cccs3)=NN2C(=O)CSC2=NCCS2)c1OC` (stereo not drawn) the value was -16% (inactive).
Still for that read-out and setting: for `CCN1CCCC1CNC(=O)c1cc2cc(OC)c(OC)cc2[nH]1` (stereo not drawn) the value was 18.4% (inactive); for `CCn1cc(C(=O)N[C@@H](C)C(=O)NCCO)c(=O)c2cc3c(cc21)OCO3`, 20.9% (inactive).
Take `COc1cc(/C=C2/C(=O)ON=C2C)ccc1OCc1ccccc1F`: the Potency was 56.2 µM (active).
Regarding `CC(=O)c1ccc(N2CCN(C(=O)C3CCN(S(=O)(=O)c4ccc5c(c4)CC(C)N5C(=O)C4CC4)CC3)CC2)cc1` (stereo not drawn), the largest response in the series, negative = inhibition is -0.0372% (inactive).
For `O=C(O)c1n[nH]nc1-c1ccccc1`, the Potency is 70.8 µM (active).
With `CCCCn1c(N)c(N(CCOC)C(=O)c2oc3ccc(OC)cc3c2C)c(=O)[nH]c1=O`, the largest response in the series, negative = inhibition is 15.3% (inactive).
`Cc1ccc(NS(=O)(=O)c2ccc(C)c(NC(=O)COc3ccc4ccccc4c3)c2)c(C)c1`: the largest response in the series, negative = inhibition is -28.6% (inactive).
Consider `COc1ccccc1N1CCN(CC(=O)NC(=O)NCc2ccco2)CC1`, for which the largest response in the series, negative = inhibition was 7.58% (inactive).
Still for that read-out and setting: the same measure for `COc1ccc(CCNC(=O)c2c(C)nn(-c3ccccc3)c2Cl)cc1`: 9.27% (inactive).
Take `Cc1ccc(-c2ccc(/C=C(\C#N)C(N)=S)o2)c([N+](=O)[O-])c1`: the Potency was 35.5 µM (active).
In the case of `O=C(O)C1CCCN1C1=NS(=O)(=O)c2ccccc21` (stereo not drawn), the largest response in the series, negative = inhibition was 13.1% (inactive).
Same read-out and setting: the same measure for `Cc1ccc(S(=O)(=O)N2CCN(C(=O)N3CCOCC3)CC2)c(C)c1`: 12% (inactive).
On the same count and under the same terms, for `O=C(N/N=C/c1cc2c(cc1Br)OCO2)C1COc2ccccc2O1` (stereo not drawn) the value was 0.904% (inactive).
On the same count and under the same terms, the same measure for `O=C(CN1CCCCCC1)Nc1ccc(Br)cc1[N+](=O)[O-]`: -3.46% (inactive); for `Cc1cnc(NC(=O)c2ccc(Cl)nc2)s1`: 3.16% (inactive).
On to `CC(NC(=O)Nc1cccc([N+](=O)[O-])c1)c1ccc2c(c1)OCO2` (stereo not drawn), for which the largest response in the series, negative = inhibition was -3.6% (inactive).
For `CCCc1cc(=O)oc2c(C)c(OCC(=O)Nc3ccccn3)ccc12`, the largest response in the series, negative = inhibition was -8.94% (inactive).
Regarding `O=[N+]([O-])c1cccc(/C([O-])=C(/C(=S)Nc2ccccc2F)[n+]2ccccc2)c1`, the Potency was 17.8 µM (active).
As for `O=C(NCc1ccc(F)cc1)C1CCN(C(=O)Nc2ccc(F)cc2)CC1`, the largest response in the series, negative = inhibition was 9.57% (inactive).
For `C=C1C(=CC=C2CCC[C@@]3(C)[C@@H]2CC[C@H]3[C@H](C)CCCC(C)C)C[C@@H](O)C[C@@H]1O`, the largest response in the series, negative = inhibition was 3.54% (inactive).
Still for that read-out and setting: for `CCOc1ccc(C(C(=O)NC2CCCC2)N(C(=O)c2snc(C(N)=O)c2N)C2CCCC2)cc1` (stereo not drawn) the value was 16.6% (inactive); for `COc1ccc(-c2nc3c(c4c2C[C@H](c2ccccc2)OC4)CN(C(=O)C2CC2)CC3)c(C)c1`, 12.8% (inactive).
On to `O=c1/c(=C/c2ccc(CNS(=O)(=O)c3ccccc3)o2)sc2n1CCN=2`, for which the Potency is 50.1 µM (active).
As to `CN(C)S(=O)(=O)N1CCC(Oc2cccc(C(=O)NCCCC3CCCC3)c2)CC1`, the largest response in the series, negative = inhibition was -2.01% (inactive).
Still for that read-out and setting: the same measure for `NS(=O)(=O)c1ccc(CCNC(=O)Nc2ccc(Cl)cc2)cc1`: 7.27% (inactive).
The same measure, in the same setting: the same measure for `CC(=O)NC(Cc1c[nH]c2ccccc12)C(=O)O` (stereo not drawn): 23% (inactive).
The same measure, in the same setting: for `COCn1c(C(O)c2ccccc2)cc2ccccc21` (stereo not drawn) the value was 9.58% (inactive); for `O=c1cc(-c2ccc(O)c(O)c2)oc2cccc(O)c12`, -4.56% (inactive).
With `COc1ccc(N2CCN(Cc3ccc(Br)s3)CC2)cc1`, the Potency is 39.8 µM (active).
Regarding `CC(NC(=O)CSc1nc2c(cc1C#N)CN(C)CC2)c1ccccc1` (stereo not drawn), the Potency is 56.2 µM (active).
Consider `O=C(c1ccncc1)N1CCC2(CCCN(C(c3ccccc3)c3ccccc3)C2)CC1`, for which the largest response in the series, negative = inhibition was -0.961% (inactive).
As to `COc1ccccc1N1CC(C(=O)Nc2nnc(SCC(=O)NCC3CCCO3)s2)CC1=O` (stereo not drawn), the Potency was 50.1 µM (active).
Take `CCc1ccc2c(c1)C(c1ccc([N+](=O)[O-])cc1)=NNC(c1ccccc1)=N2`: the largest response in the series, negative = inhibition is -18% (inactive).
Still for that read-out and setting: the same measure for `COC(=O)C1=C(C)N=C2SC(C)C(=O)N2C1/C=C/c1ccccc1` (stereo not drawn): 18.9% (inactive); for `COC(=O)[C@]1(S(=O)(=O)c2ccccc2)C[C@@H]2ON=C(c3ccc(OC)cc3)[C@@H]2C1`: -3.07% (inactive); for `CC(C)(C)c1ccc(NC(=O)NCc2ccco2)cc1`: 8.16% (inactive).
On the same count and under the same terms, for `O=C(NCCS(=O)(=O)N1CCN(c2ccccc2F)CC1)c1ccc(Br)o1` the value was 27.4% (inactive); for `CCCC(=O)N1CCC(CCC(=O)NC2CC2)CC1`, 11.2% (inactive); for `Cc1ccccc1CN1C(=O)c2ccccc2Sc2ccc(C(=O)NCCCN3CCOCC3)cc21`, -13.2% (inactive).
Turning to `COc1ccccc1C(=O)N1CC2(C)CC1CC(C)(C)C2` (stereo not drawn), the largest response in the series, negative = inhibition is 23.6% (inactive).
On the same count and under the same terms, for `S=C(c1ccccc1)N1CCCC1` the value was 9.23% (inactive).
`Cc1ccc(SCC(CC(C)C)N2CCN(CCc3ccccc3)CCC2=O)cc1` (stereo not drawn): the largest response in the series, negative = inhibition was -29.9% (inactive).
Still for that read-out and setting: for `CCOC(=O)c1c(NC(=O)Cn2nc(C(F)(F)F)cc2C)sc2c1CCC2` the value was -2.66% (inactive); for `COC(=O)c1ccc(CNC(=O)c2ccc3oc(C(C)C)nc3c2)cc1`, 14.1% (inactive); for `CCOC(=O)c1c(NC(=S)NC)sc2c1CCCC2`, 7.02% (inactive).
As for `Cc1cc2[nH]ncc2cc1NC(=S)NC(=O)c1ccccc1`, the largest response in the series, negative = inhibition was 1.08% (inactive).
Still for that read-out and setting: the same measure for `Cc1cc(Cl)ccc1NC(=S)NCCCN1CCCC1=O`: 5.94% (inactive).
In the case of `O=C(CN1CCN(c2ccc(O)cc2)CC1)Nc1cc(S(=O)(=O)N2CCOCC2)ccc1Cl`, the Potency was 79.4 µM (active).
As for `O=C(N/N=C\C1CC=CCC1)c1ccc(Br)o1` (stereo not drawn), the largest response in the series, negative = inhibition is 5.57% (inactive).
For the compound `CC(=O)c1ccc(NC(=O)Nc2ccc([N+](=O)[O-])cc2C)cc1`, the largest response in the series, negative = inhibition is 10.3% (inactive).
Still for that read-out and setting: for `COc1ccccc1N1CCN(/N=C/c2ccc(O)cc2O)CC1` the value was -7.55% (inactive).
For the compound `COC(=O)c1c(NC(=O)COc2ccc(Cl)cc2Cl)sc2c1CC(C)(C)NC2(C)C`, the largest response in the series, negative = inhibition was -6.17% (inactive).
`CC(C)c1ccc(NC(=O)[C@@H](NC(=O)N2CC(=O)Nc3ccccc32)C(C)C)cc1`: the largest response in the series, negative = inhibition was 4.22% (inactive).
